Reference: PubChem BioAssay (NCI)
The panel holds about 79,000 compounds, 15% with a hit somewhere; the sample as a whole holds those more often. Calls of active or inactive are those of the source. Rule as the data show it: active = growth inhibition above about 70%; inactive = the rest.

Experiments:
[1] = NCI Yeast Anticancer Drug Screen. Data for the rad50 strain (AID 155);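 also: 0% = growth of vehicle-only cultures of the same strain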; conditions: S. cerevisiae rad50 strain growth inhibition, hits give high values
How it was run: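 Vehicle-treated cultures provide the reference for the growth inhibition reported for compound-exposed, repair-deficient yeast.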

[2] = NCI Yeast Anticancer Drug Screen. Data for the mec2-1 strain (AID 157); conditions: S. cerevisiae mec2-1 strain, hits give high values
How it was run: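 Cells of the genetically defined mec2-1 yeast strain are incubated with test compound. Inhibition of growth is calculated against vehicle-treated controls.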

[3] = NCI Yeast Anticancer Drug Screen. Data for the sgs1 mgt1 strain (AID 161);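 also: 0% = growth of cultures given vehicle only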; conditions: S. cerevisiae sgs1 mgt1 strain, hits give high values
How it was run: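 Genetically altered yeast, compound exposure, growth inhibition relative to vehicle.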

[4] = NCI Yeast Anticancer Drug Screen. Data for the cln2 rad14 strain (AID 165);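 also: 0% = growth equal to vehicle treated cultures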; conditions: S. cerevisiae cln2 rad14 strain, hits give high values
How it was run: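 The screen exposed genetically defined yeast (cln2 rad14) to test compounds and scored growth inhibition relative to vehicle-treated controls.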

[5] = NCI Yeast Anticancer Drug Screen. Data for the bub3 strain (AID 167); conditions: S. cerevisiae bub3 mutant strain, hits give high values
How it was run: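 Mutant yeast screening strain plus compound; vehicle-treated cultures serve as the 0% inhibition reference.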

[6] = NCI Yeast Anticancer Drug Screen. Data for the mlh1 rad18 strain (AID 175); conditions: S. cerevisiae mlh1 rad18 strain growth inhibition, hits give high values
How it was run: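 Compound-treated yeast growth, normalised to vehicle controls. Strain bears defined DNA repair mutations.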

[7] = at 5.0 µM (retest, dose inferred, filed as 0.5)
[8] = at 50.0 µM (retest, dose inferred, filed as 5.0)

Measured: growth inhibition

c1ccc(CN(CCCOc2ccccc2)Cc2ccccc2)cc1
active: [3]; [8] 85% | [3]; at 50.0 µM 76.5% | [4]; at 50.0 µM 72.3% | [5]; [8] 71% | [5]; at 50.0 µM 79.8% | [6]; [8] 77% | [6]; at 50.0 µM 80.5%
inactive: [1]; [7] 2% | [1]; [8] 25% | [1]; at 50.0 µM 56.4% | [2]; [7] -4% | [2]; [8] 53% | [2]; at 50.0 µM 29.9% | [3]; [7] 5% | [4]; [7] 3% | [4]; [8] 15% | [5]; [7] 15% | [6]; [7] 25%

O=C(O)c1ccccc1C(c1ccccc1)c1ccccc1
active: [3]; [8] 71% | [3]; at 50.0 µM 85.8% | [4]; [8] 84% | [4]; at 50.0 µM 74.3% | [5]; [8] 79% | [5]; at 50.0 µM 75.3% | [6]; [8] 84%
inactive: [1]; [7] 15% | [1]; [8] 62% | [1]; at 50.0 µM 44.4% | [2]; [7] -8% | [2]; [8] 44% | [2]; at 50.0 µM 65.2% | [3]; [7] 26% | [4]; [7] 13% | [5]; [7] 25% | [6]; [7] 6% | [6]; at 50.0 µM 67%

CCOC(=O)CC1=NC(=Nc2ccc(Cl)c(Cl)c2)SC1
inactive: [1]; [7] 0% | [2]; [7] -3% | [3]; [7] 0% | [4]; [7] -5% | [5]; [7] 4% | [6]; [7] -2%
active: [1]; [8] 95% | [1]; at 50.0 µM 96.2% | [2]; [8] 98% | [2]; at 50.0 µM 99% | [3]; [8] 98% | [3]; at 50.0 µM 99.1% | [4]; [8] 94% | [4]; at 50.0 µM 96.6% | [5]; [8] 98% | [5]; at 50.0 µM 97.7% | [6]; [8] 98% | [6]; at 50.0 µM 98.3%

c1ccc2c(CCc3ccncc3)cccc2c1
active: [1]; [8] 74% | [1]; at 50.0 µM 95.4% | [2]; at 50.0 µM 95.5% | [3]; at 50.0 µM 96% | [4]; at 50.0 µM 88.5% | [5]; [8] 81% | [5]; at 50.0 µM 94.1% | [6]; [8] 71% | [6]; at 50.0 µM 92.5%
inactive: [1]; [7] 4% | [2]; [7] 2% | [2]; [8] 60% | [3]; [7] 1% | [3]; [8] 60% | [4]; [7] 3% | [4]; [8] 53% | [5]; [7] 10% | [6]; [7] 0%

CC(C)(C)NC(=S)N/N=C/c1ccccc1O
inactive: [1]; [7] 48% | [1]; [8] 66% | [2]; [7] 25% | [3]; [7] 40% | [4]; [7] 24% | [4]; [8] 59% | [5]; [7] 36% | [6]; [7] 48%
active: [1]; at 50.0 µM 89% | [2]; [8] 73% | [2]; at 50.0 µM 88.8% | [3]; [8] 88% | [3]; at 50.0 µM 92.5% | [4]; at 50.0 µM 87.2% | [5]; [8] 78% | [5]; at 50.0 µM 88.2% | [6]; [8] 96% | [6]; at 50.0 µM 91%

Clc1ccc(SSN2CCOCC2)cc1
inactive: [1]; [7] 7% | [2]; [7] -2% | [3]; [7] 1% | [4]; [7] -2% | [4]; [8] 40% | [4]; at 50.0 µM 61.3% | [5]; [7] 4% | [6]; [7] 0%
active: [1]; [8] 84% | [1]; at 50.0 µM 98.5% | [2]; [8] 80% | [2]; at 50.0 µM 98.9% | [3]; [8] 98% | [3]; at 50.0 µM 98.9% | [5]; [8] 92% | [5]; at 50.0 µM 98.5% | [6]; [8] 96% | [6]; at 50.0 µM 97.2%

CCCCCCSC(=Cc1cccc[n+]1C)SCCCCCC
active: [1]; [7] 98% | [1]; [8] 96% | [1]; at 50.0 µM 99.5% | [2]; [7] 100% | [2]; [8] 98% | [2]; at 50.0 µM 99.7% | [3]; [7] 100% | [3]; [8] 98% | [3]; at 50.0 µM 99.7% | [4]; [7] 99% | [4]; [8] 95% | [4]; at 50.0 µM 99.3% | [5]; [7] 98% | [5]; [8] 94% | [5]; at 50.0 µM 99.5% | [6]; [7] 100% | [6]; [8] 97% | [6]; at 50.0 µM 99.4%

Cc1ccc(S(=O)(=O)Nn2c(S)c(C#N)c(-c3ccc(Cl)cc3)c(C#N)c2=O)cc1
inactive: [1]; [7] 29% | [1]; at 50.0 µM 55.6% | [2]; [7] 17% | [2]; [8] 66% | [3]; [7] 19% | [4]; [7] 40% | [4]; [8] 56% | [4]; at 50.0 µM 32.4% | [5]; [7] 45% | [5]; at 50.0 µM 65.9% | [6]; [7] 24% | [6]; [8] 56%
active: [1]; [8] 73% | [2]; at 50.0 µM 75.2% | [3]; [8] 91% | [3]; at 50.0 µM 81.8% | [5]; [8] 79% | [6]; at 50.0 µM 73.8%

CC(/C=C1\C(=O)N(C)C(CC(C)C(Cl)(Cl)Cl)C(=O)N1C)C(Cl)(Cl)Cl (stereo not given)
active: [1]; [8] 78% | [2]; [8] 74% | [3]; [8] 76% | [4]; [8] 74% | [5]; [8] 79% | [6]; [8] 79% | [6]; at 50.0 µM 70.7%
inactive: [1]; [7] 6% | [1]; at 50.0 µM 62.8% | [2]; [7] 7% | [2]; at 50.0 µM 30.8% | [3]; [7] 4% | [3]; at 50.0 µM 57.7% | [4]; [7] 25% | [4]; at 50.0 µM 38.5% | [5]; [7] 28% | [5]; at 50.0 µM 36.2% | [6]; [7] 13%

Cc1cc(=O)[nH]c(NN2C(Cl)C(=O)C2c2ccc(O)cc2)n1 (stereo not given)
active: [1]; [8] 81% | [1]; at 50.0 µM 82.2% | [2]; [8] 82% | [3]; at 50.0 µM 79.5% | [5]; [8] 94% | [5]; at 50.0 µM 78.3% | [6]; [8] 92% | [6]; at 50.0 µM 71.3%
inactive: [1]; [7] -14% | [2]; [7] -9% | [2]; at 50.0 µM 67.2% | [3]; [7] -5% | [3]; [8] 68% | [4]; [7] 14% | [4]; [8] 63% | [4]; at 50.0 µM 53.6% | [5]; [7] 7% | [6]; [7] 7%
